Compounds without any hit were thinned out: in the full panel of roughly 79,000, 15% have a hit. Unmarked numbers belong to inactive results. The source made the active and inactive calls. Cut-off read from the data, not from the text of the source: active = growth inhibition above about 70%; inactive = the rest.
Key:
[1] = NCI Yeast Anticancer Drug Screen. Data for the rad50 strain (AID 155);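 note: 0% = growth of vehicle-only cultures of the same strain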; conditions: S. cerevisiae rad50 strain growth inhibition, stronger effect = higher value
Summary of the method: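 Genetically altered yeast (DNA repair pathway); compound treatment; growth inhibition vs vehicle ctrl.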

[2] = NCI Yeast Anticancer Drug Screen. Data for the mec2-1 strain (AID 157); conditions: S. cerevisiae mec2-1 strain, stronger effect = higher value
Summary of the method: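 Vehicle-treated cultures served as reference for growth inhibition of compound-exposed mec2-1 yeast.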

[3] = NCI Yeast Anticancer Drug Screen. Data for the sgs1 mgt1 strain (AID 161);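 note: 0% = growth of cultures given vehicle only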; conditions: S. cerevisiae sgs1 mgt1 strain, stronger effect = higher value
Summary of the method: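 Genetically altered yeast, compound exposure, growth inhibition relative to vehicle.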

[4] = NCI Yeast Anticancer Drug Screen. Data for the cln2 rad14 strain (AID 165);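 note: 0% = growth equal to vehicle treated cultures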; conditions: S. cerevisiae cln2 rad14 strain, stronger effect = higher value
Summary of the method: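 Each compound was tested on cln2 rad14 yeast. Inhibition of growth was calculated against vehicle-exposed controls.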

[5] = NCI Yeast Anticancer Drug Screen. Data for the bub3 strain (AID 167); conditions: S. cerevisiae bub3 mutant strain, stronger effect = higher value
Summary of the method: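 Yeast carrying a defined mutation is treated with each compound, and growth is compared with that of vehicle-exposed cells to give inhibition.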

[6] = NCI Yeast Anticancer Drug Screen. Data for the mlh1 rad18 strain (AID 175); conditions: S. cerevisiae mlh1 rad18 strain growth inhibition, stronger effect = higher value
Summary of the method: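 Vehicle-treated cultures served as the reference for growth inhibition in a yeast strain carrying DNA damage repair alterations exposed to each compound.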

[7] = at 5.0 µM (retest, dose inferred, filed as 0.5)
[8] = at 50.0 µM (retest, dose inferred, filed as 5.0)

## CCCn1c2ccccc2c2ccc3c(c21)C(=O)C=CC3=O
[1]; [7]
  growth inhibition: 31%
[1]; [8]
  growth inhibition: 69%
[1]; at 50.0 µM
  growth inhibition: 67.8%
[2]; [7]
  growth inhibition: 27%
[2]; [8]
  growth inhibition: 80% (active)
[2]; at 50.0 µM
  growth inhibition: 61.9%
[3]; [7]
  growth inhibition: 37%
[3]; [8]
  growth inhibition: 73% (active)
[3]; at 50.0 µM
  growth inhibition: 70.7% (active)
[4]; [7]
  growth inhibition: 18%
[4]; [8]
  growth inhibition: 35%
[4]; at 50.0 µM
  growth inhibition: 56.3%
[5]; [7]
  growth inhibition: 37%
[5]; [8]
  growth inhibition: 80% (active)
[5]; at 50.0 µM
  growth inhibition: 65%
[6]; [7]
  growth inhibition: 42%
[6]; [8]
  growth inhibition: 77% (active)
[6]; at 50.0 µM
  growth inhibition: 62.7%

## O=C1c2ccc3c4ccccc4n(Cc4ccccc4)c3c2C(=O)N1c1ccccc1
[1]; [7]
  growth inhibition: 87% (active)
[1]; [8]
  growth inhibition: 87% (active)
[1]; at 50.0 µM
  growth inhibition: 92% (active)
[2]; [7]
  growth inhibition: 62%
[2]; [8]
  growth inhibition: 62%
[2]; at 50.0 µM
  growth inhibition: 93.4% (active)
[3]; [7]
  growth inhibition: 39%
[3]; [8]
  growth inhibition: 39%
[3]; at 50.0 µM
  growth inhibition: 92.5% (active)
[4]; [7]
  growth inhibition: 75% (active)
[4]; [8]
  growth inhibition: 75% (active)
[4]; at 50.0 µM
  growth inhibition: 92.2% (active)
[5]; [7]
  growth inhibition: 80% (active)
[5]; [8]
  growth inhibition: 80% (active)
[5]; at 50.0 µM
  growth inhibition: 91.5% (active)
[6]; [7]
  growth inhibition: 47%
[6]; [8]
  growth inhibition: 47%
[6]; at 50.0 µM
  growth inhibition: 91.3% (active)

## CCC1CCC2C3CC=C4CC(OC(C)=O)C(N)CC4(C)C3CCC12C (stereo not drawn)
[1]; [7]
  growth inhibition: 6%
[1]; [8]
  growth inhibition: 96% (active)
[1]; at 50.0 µM
  growth inhibition: 93% (active)
[2]; [7]
  growth inhibition: 9%
[2]; [8]
  growth inhibition: 94% (active)
[2]; at 50.0 µM
  growth inhibition: 92.3% (active)
[3]; [7]
  growth inhibition: 4%
[3]; [8]
  growth inhibition: 93% (active)
[3]; at 50.0 µM
  growth inhibition: 89.2% (active)
[4]; [7]
  growth inhibition: 45%
[4]; [8]
  growth inhibition: 95% (active)
[4]; at 50.0 µM
  growth inhibition: 91.3% (active)
[5]; [7]
  growth inhibition: -5%
[5]; [8]
  growth inhibition: 95% (active)
[5]; at 50.0 µM
  growth inhibition: 85.6% (active)
[6]; [7]
  growth inhibition: 12%
[6]; [8]
  growth inhibition: 94% (active)
[6]; at 50.0 µM
  growth inhibition: 91.8% (active)

## CCCCN(CCCC)c1ccc2c(c1)C(O)c1ccccc1-2 (stereo not drawn)
[1]; [7]
  growth inhibition: 6%
[1]; [8]
  growth inhibition: 81% (active)
[1]; at 50.0 µM
  growth inhibition: 76.5% (active)
[2]; [7]
  growth inhibition: 2%
[2]; [8]
  growth inhibition: 74% (active)
[2]; at 50.0 µM
  growth inhibition: 59.2%
[3]; [7]
  growth inhibition: 4%
[3]; [8]
  growth inhibition: 78% (active)
[3]; at 50.0 µM
  growth inhibition: 88.1% (active)
[4]; [7]
  growth inhibition: 5%
[4]; [8]
  growth inhibition: 85% (active)
[4]; at 50.0 µM
  growth inhibition: 74.8% (active)
[5]; [7]
  growth inhibition: 0%
[5]; [8]
  growth inhibition: 77% (active)
[5]; at 50.0 µM
  growth inhibition: 82% (active)
[6]; [7]
  growth inhibition: 15%
[6]; [8]
  growth inhibition: 72% (active)
[6]; at 50.0 µM
  growth inhibition: 85.2% (active)

## CC(=O)SCC(=O)Nc1ccc(Cl)cc1
[1]; [7]
  growth inhibition: 9%
[1]; [8]
  growth inhibition: 91% (active)
[1]; at 50.0 µM
  growth inhibition: 88% (active)
[2]; [7]
  growth inhibition: 1%
[2]; [8]
  growth inhibition: 81% (active)
[2]; at 50.0 µM
  growth inhibition: 68.9%
[3]; [7]
  growth inhibition: -4%
[3]; [8]
  growth inhibition: 85% (active)
[3]; at 50.0 µM
  growth inhibition: 91.1% (active)
[4]; [7]
  growth inhibition: 2%
[4]; [8]
  growth inhibition: 43%
[4]; at 50.0 µM
  growth inhibition: 58.5%
[5]; [7]
  growth inhibition: -18%
[5]; [8]
  growth inhibition: 90% (active)
[5]; at 50.0 µM
  growth inhibition: 79.9% (active)
[6]; [7]
  growth inhibition: 7%
[6]; [8]
  growth inhibition: 90% (active)
[6]; at 50.0 µM
  growth inhibition: 91.6% (active)

## Cc1ccc2c(c1)nc1n2C(N)=Nc2ccccc2S1
[1]; [7]
  growth inhibition: 14%
[1]; [8]
  growth inhibition: 47%
[1]; at 50.0 µM
  growth inhibition: 65.5%
[2]; [7]
  growth inhibition: -14%
[2]; [8]
  growth inhibition: 28%
[2]; at 50.0 µM
  growth inhibition: 45.3%
[3]; [7]
  growth inhibition: -5%
[3]; [8]
  growth inhibition: 45%
[3]; at 50.0 µM
  growth inhibition: 68.6%
[4]; [7]
  growth inhibition: -10%
[4]; [8]
  growth inhibition: 17%
[4]; at 50.0 µM
  growth inhibition: 37.8%
[5]; [7]
  growth inhibition: -16%
[5]; [8]
  growth inhibition: 47%
[5]; at 50.0 µM
  growth inhibition: 75.2% (active)
[6]; [7]
  growth inhibition: 0%
[6]; [8]
  growth inhibition: 40%
[6]; at 50.0 µM
  growth inhibition: 57.2%

From PubChem BioAssay (NCI)
